15 molecules from PubChem BioAssay can be followed below.

Molecules are shown by their SMILES. Values without a mark were called inactive. The source made the active and inactive calls. Rule as the data show it, unless noted: active = inhibition above about 28%; inactive = the rest.

Assay [1] has as its target Nuclear receptor coactivator 3 (Homo sapiens) (UniProt Q9Y6Q9). Briefly: NCOA3 GAL4-fusion reporter inhibition – cell-based, luminescence, quadruplicate, confirmation (AID 588792;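 active = mean inhibition over 43.08%, the solvent-only control mean plus 3 SD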;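 also: 0% = DMSO treated cells and 100% = gossypol at 36 µM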). The following applies: HEK293 GAL4-SRC3 luciferase reporter, at 3.6 µM, active compounds read high. For orientation: A reporter such as luciferase makes a cellular process visible.
Assay [2] deals with transactivating tegument protein VP16 (Human herpesvirus 1), Gal4-VP16 luciferase reporter. Nature of the assay: repression of VP16-driven luciferase reporter – cell-based, luminescence, high throughput, counter-screen for SRC3 inhibitor project (AID 588794; in the data active = inhibition above about 30%). The note with it: mammalian cells, at 3.6 µM, active compounds read high.
In assay [3] the target is Nuclear receptor coactivator 1 (Homo sapiens) (UniProt Q15788). Nature of the assay: NCOA1 GAL4-fusion reporter inhibition – cell-based, luminescence, quadruplicate, confirmation (AID 588820;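 active = mean inhibition above 46.68%, the untreated control wells mean plus 3 SD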;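 also: 0% = DMSO wells and 100% = gossypol 36 µM treated wells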). The following applies: HEK293 GAL4-SRC1 luciferase reporter, at 3.6 µM, active compounds read high.
The nature of assay [4]: repression of VP16-driven luciferase reporter – cell-based, luminescence, high throughput, counter-screen for SRC1 inhibitor project (AID 588824; in the data active = inhibition above about 25%). The following applies: cell-based VP16 transactivation luciferase luminescence; at 3.6 µM; active compounds read high.
Assay [5] is described as follows: StAR promoter reporter inhibitors, counter-screen for LRH-1 inverse agonist project, cell-based, luminescence, high throughput (AID 651611). The following applies: StAR promoter luciferase reporter counterscreen, at 3.6 µM, active compounds read high. In general terms: The purpose of a counterscreen is to sort out artefacts and off-target activity.
Assay [6] deals with Nuclear receptor subfamily 5 group A member 2 (Homo sapiens) (UniProt O00482). Briefly: NR5A2 activity suppression in reporter cells – cell-based, luminescence, confirmation (AID 651613; in the data active = inhibition above about 42%;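 also: HEK293T cells co-transfected with LRH-1 and StAR promoter luciferase reporter; 0% = vehicle wells and 100% = parental cells lacking receptor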). The note with it: cell-based LRH-1 luciferase reporter, inverse agonism; at 3.6 µM; active compounds read high.
Sequence of Nuclear receptor subfamily 5 group A member 2 (Homo sapiens) (O00482 whole entry, looked up): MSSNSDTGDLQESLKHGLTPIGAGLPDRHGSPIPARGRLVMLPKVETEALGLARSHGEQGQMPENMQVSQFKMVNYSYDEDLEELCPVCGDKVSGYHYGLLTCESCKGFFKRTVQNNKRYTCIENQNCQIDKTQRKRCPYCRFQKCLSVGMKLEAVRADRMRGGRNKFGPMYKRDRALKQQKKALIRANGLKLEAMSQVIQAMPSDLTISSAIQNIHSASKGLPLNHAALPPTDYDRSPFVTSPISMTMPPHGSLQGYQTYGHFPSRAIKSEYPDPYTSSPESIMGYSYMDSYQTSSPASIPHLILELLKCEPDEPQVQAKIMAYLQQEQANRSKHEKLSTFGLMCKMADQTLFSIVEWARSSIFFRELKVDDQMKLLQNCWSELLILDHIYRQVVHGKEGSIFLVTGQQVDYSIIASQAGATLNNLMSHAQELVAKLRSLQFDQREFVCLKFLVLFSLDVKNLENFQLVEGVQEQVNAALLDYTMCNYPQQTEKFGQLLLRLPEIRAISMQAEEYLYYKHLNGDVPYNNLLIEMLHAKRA
In assay [7] the target is Steroidogenic factor 1 (Homo sapiens) (UniProt Q13285). Nature of the assay: inverse agonism at SF1 nuclear receptor – cell-based, luminescence, high throughput, counter-screen for LRH-1 inverse agonist project (AID 651614; in the data active = inhibition above about 44%;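 also: cells cotransfected with StAR promoter reporter and SF1 expression vector; 0% = vehicle on cells with receptor and 100% = vehicle on cells lacking receptor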). The following applies: cell-based SF1 luciferase reporter, at 3.6 µM, active compounds read high.
Sequence of Steroidogenic factor 1 (Homo sapiens) (Q13285 whole entry, looked up, the tested form may be a part): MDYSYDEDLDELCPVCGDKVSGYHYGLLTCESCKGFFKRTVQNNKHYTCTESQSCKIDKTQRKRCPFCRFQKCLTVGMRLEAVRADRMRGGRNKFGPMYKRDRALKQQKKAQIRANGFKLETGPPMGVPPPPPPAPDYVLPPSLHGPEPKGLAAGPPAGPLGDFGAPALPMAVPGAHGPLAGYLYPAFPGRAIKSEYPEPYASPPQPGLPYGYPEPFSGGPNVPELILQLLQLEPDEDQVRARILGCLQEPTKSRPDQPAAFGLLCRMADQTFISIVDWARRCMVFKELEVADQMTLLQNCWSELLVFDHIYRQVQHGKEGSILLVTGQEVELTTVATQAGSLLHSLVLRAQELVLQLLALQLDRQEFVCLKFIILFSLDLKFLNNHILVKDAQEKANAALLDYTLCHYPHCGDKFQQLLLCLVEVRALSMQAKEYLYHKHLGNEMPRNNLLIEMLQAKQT
Assay [8] can be described thus: compounds suppressing VP16-driven luciferase signal – cell-based, luminescence, high throughput, counter-screen for LRH-1 inverse agonist project (AID 651615; in the data active = inhibition above about 33%). The note with it: Gal4-VP16 luciferase reporter cells, at 3.6 µM, active compounds read high.
Assay [9] relates to transactivating tegument protein VP16 (Human herpesvirus 1). Briefly: compounds suppressing VP16-driven luciferase signal – cell-based, luminescence, single concentration, counter-screen for SRC2 inhibitor project (AID 652007; in the data active = inhibition above about 36%). The note with it: cell-based VP16 transactivation luciferase reporter, at 8.9 µM, active compounds read high.
The target in assay [10] is Nuclear receptor coactivator 2 (Homo sapiens) (UniProt Q15596). Briefly: inhibition of GAL4-SRC2 driven luciferase expression – cell-based, luminescence, HEK293, triplicate, confirmation (AID 652008;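 active = mean inhibition above 46.5%, the solvent-only control mean plus 3 SD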;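 also: 0% = DMSO-treated cells and 100% = Gossypol at 36 µM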). The following applies: HEK293 GAL4-SRC2 luciferase reporter, at 8.9 µM, active compounds read high.
Sequence of Nuclear receptor coactivator 2 (Homo sapiens) (Q15596 whole entry, looked up, the tested form may be a part): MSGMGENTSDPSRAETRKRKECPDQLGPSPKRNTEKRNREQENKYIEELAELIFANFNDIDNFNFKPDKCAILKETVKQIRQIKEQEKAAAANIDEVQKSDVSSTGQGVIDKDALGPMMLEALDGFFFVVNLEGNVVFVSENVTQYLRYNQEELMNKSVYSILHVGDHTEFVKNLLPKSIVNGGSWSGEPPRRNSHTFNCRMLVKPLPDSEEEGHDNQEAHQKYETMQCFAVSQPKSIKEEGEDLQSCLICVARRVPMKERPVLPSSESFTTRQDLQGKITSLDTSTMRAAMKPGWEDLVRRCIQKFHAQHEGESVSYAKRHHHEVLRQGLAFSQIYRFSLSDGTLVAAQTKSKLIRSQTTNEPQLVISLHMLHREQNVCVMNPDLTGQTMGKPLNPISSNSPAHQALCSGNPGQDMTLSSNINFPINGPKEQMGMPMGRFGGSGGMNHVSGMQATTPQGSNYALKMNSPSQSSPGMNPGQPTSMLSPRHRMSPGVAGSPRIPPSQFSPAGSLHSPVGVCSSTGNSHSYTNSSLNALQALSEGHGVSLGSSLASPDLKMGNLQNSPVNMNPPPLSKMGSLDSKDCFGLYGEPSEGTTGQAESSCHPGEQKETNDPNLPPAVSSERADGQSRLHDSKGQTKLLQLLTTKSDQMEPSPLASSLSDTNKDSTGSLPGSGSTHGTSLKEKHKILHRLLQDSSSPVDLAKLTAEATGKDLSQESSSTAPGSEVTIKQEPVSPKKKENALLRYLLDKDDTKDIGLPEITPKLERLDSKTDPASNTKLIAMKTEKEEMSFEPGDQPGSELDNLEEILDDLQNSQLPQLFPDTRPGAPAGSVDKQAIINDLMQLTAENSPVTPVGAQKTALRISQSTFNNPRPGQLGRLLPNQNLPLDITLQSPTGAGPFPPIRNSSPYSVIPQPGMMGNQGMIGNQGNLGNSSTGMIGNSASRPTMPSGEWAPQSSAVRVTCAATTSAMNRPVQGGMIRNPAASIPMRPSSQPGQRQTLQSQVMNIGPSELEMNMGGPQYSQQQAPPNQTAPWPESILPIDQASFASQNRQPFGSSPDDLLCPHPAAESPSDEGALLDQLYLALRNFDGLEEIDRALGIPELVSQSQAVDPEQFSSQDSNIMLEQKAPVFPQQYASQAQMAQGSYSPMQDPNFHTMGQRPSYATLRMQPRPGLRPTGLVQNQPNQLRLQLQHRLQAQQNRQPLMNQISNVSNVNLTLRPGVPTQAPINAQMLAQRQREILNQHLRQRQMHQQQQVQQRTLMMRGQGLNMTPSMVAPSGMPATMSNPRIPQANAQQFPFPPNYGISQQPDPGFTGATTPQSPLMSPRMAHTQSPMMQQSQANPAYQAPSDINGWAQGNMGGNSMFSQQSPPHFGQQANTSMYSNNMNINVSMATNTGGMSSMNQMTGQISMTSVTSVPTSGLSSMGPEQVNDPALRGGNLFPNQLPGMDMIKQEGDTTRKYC

Sequence of Nuclear receptor coactivator 3 (Homo sapiens) (Q9Y6Q9 whole entry, looked up, the tested form may be a part): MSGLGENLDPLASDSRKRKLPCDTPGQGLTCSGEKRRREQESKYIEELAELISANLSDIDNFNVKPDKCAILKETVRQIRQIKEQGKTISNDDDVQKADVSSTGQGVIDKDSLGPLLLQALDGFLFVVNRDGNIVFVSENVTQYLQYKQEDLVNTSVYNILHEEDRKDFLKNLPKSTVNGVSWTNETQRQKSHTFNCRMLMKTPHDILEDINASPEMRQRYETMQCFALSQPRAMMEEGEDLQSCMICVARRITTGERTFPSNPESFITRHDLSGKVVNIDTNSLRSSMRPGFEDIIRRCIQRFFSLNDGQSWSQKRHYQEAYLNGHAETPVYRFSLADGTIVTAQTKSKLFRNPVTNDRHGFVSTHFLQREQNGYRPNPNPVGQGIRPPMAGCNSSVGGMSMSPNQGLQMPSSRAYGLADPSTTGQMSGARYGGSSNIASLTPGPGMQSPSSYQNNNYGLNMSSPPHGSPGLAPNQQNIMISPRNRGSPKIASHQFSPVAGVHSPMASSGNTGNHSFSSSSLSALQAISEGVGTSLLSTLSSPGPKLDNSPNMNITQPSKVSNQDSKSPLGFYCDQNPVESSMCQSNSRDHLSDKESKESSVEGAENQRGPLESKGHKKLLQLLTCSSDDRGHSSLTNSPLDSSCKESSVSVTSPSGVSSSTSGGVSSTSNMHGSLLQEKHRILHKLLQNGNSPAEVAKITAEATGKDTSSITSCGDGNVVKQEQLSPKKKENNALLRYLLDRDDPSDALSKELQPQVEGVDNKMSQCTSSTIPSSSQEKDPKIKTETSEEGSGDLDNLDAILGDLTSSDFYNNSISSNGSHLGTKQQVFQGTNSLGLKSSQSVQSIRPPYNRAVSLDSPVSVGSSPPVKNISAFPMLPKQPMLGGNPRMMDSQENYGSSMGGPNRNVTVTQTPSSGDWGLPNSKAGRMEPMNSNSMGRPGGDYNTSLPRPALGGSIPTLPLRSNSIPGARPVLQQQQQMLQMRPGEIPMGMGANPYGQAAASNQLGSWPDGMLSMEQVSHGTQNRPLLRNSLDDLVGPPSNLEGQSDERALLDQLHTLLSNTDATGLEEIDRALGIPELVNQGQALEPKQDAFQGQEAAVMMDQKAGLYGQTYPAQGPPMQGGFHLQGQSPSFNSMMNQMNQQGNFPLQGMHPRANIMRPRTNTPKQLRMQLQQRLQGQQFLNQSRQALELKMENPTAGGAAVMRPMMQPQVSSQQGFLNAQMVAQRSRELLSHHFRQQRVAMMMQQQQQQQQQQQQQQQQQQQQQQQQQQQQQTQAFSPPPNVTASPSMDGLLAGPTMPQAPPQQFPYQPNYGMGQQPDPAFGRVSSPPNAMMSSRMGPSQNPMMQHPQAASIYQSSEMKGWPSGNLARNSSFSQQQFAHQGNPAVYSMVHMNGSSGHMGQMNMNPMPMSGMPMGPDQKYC

Usually inhibition stands for the drop in the measured response relative to a control, in per cent. On to `CCCn1c(C)cc(C(=O)CN2C(=O)c3ccccc3S2(=O)=O)c1C`, for which the inhibition in [1] is 70.8% (active); in [2] it was 60.4% (active); in assay [3], 45.7%; in assay [4] it was 55% (active); in assay [5] it was 67% (active); in [6], 36%. For the same molecule, the inhibition was 62.4% (active) in [7], 51.2% (active) in assay [8], 62.8% (active) in assay [9] and 80.5% (active) in assay [10].
In the case of `Cc1cc2sc3ccc(C#CC4(O)CCCCC4)cc3c(=O)c2cc1C`, the inhibition in [1] was 95.4% (active); in assay [2] it was 93.6% (active); in assay [3], 90.4% (active); in [4] it was 89.7% (active); in [5], 91.2% (active); in assay [6] it was 91.2% (active). Further, the inhibition in [7] was 92.6% (active); in [8], 88.9% (active); in assay [9] it was 94.2% (active); in assay [10] it was 98.3% (active).
On to `COC(=O)Cc1ccc(NC(=O)c2ccc(C(C)(C)C)cc2)cc1`, for which the inhibition in assay [1] was 55.9% (active); in assay [2] it was 40.7% (active); in assay [3] it was 43.4%; in assay [4], 44.8% (active); in assay [5] it was 54.3% (active); in assay [6] it was 76.9% (active). Also, the inhibition was 67.3% (active) in [7], 50.8% (active) in assay [8], 21.1% in [9] and 92.9% (active) in [10].
For `Nc1ccc(Oc2ccccc2-c2ccccc2)cc1`, the inhibition was 42.6% in assay [1]; 17.6% in assay [2]; 14.7% in [3]; 19% in assay [4]; 30.3% (active) in assay [5]; 53.5% (active) in assay [6]. Moreover, the inhibition was 49.6% (active) in [7], 39.6% (active) in assay [8], 80.5% (active) in assay [9] and 87.8% (active) in assay [10].
For `CCOc1cccc(/C=N/NC(=S)Nc2ccccc2[N+](=O)[O-])c1O`, the inhibition is 70.3% (active) in [1]; 57.6% (active) in [2]; 44.9% in assay [3]; 38.2% (active) in assay [4]; 66.1% (active) in [5]; 22.9% in assay [6]. The inhibition is 65.2% (active) in [7], 54% (active) in assay [8], 39.7% (active) in assay [9] and 73.3% (active) in assay [10].
For `Cc1nc2c(O)c3c(c(O)c2nc1C)C1C=CC3CC1`, the inhibition was 96.9% (active) in [1]; 93.2% (active) in assay [2]; 88.9% (active) in assay [3]; 92.6% (active) in assay [4]; 91.8% (active) in assay [5]; 107% (active) in assay [6]. For the same molecule, the inhibition in [7] is 96.3% (active); in [8], 98.5% (active); in assay [9] it was 75% (active); in [10] it was 79.4% (active).
`O=C(CSCC(=O)Nc1ccccc1)N/N=C/c1c(O)ccc2ccccc12`: the inhibition is 49.3% (active) in assay [1]; 30.7% (active) in assay [2]; 45.4% in assay [3]; 33.4% (active) in [4]; 86% (active) in assay [5]; 102% (active) in assay [6]. In addition, the inhibition in assay [7] is 91.5% (active); in assay [8] it was 82.9% (active); in assay [9], -14.6%; in assay [10] it was 21.6%.
`Cc1cc(C)c2sc(NNC(=O)c3ccc(S(=O)(=O)N4CCc5ccccc5C4)cc3)nc2c1`: the inhibition in assay [1] is 46.6% (active); in assay [2], 41.1% (active); in assay [3] it was 50% (active); in assay [4], 46.6% (active); in assay [5] it was 68.6% (active); in assay [6], 89.6% (active). For the same molecule, the inhibition in [7] is 66.8% (active); in [8] it was 66.6% (active); in assay [9] it was -4.24%; in assay [10], 29.3%.
Regarding `O=C(COc1ccc(Cl)cc1Cl)Nc1ccccn1`, the inhibition is 56.2% (active) in [1]; 53.6% (active) in assay [2]; 32.1% in [3]; 48.2% (active) in assay [4]; 46.9% (active) in assay [5]; 27.2% in [6]. The inhibition in assay [7] is 60.6% (active); in assay [8], 32.3% (active); in assay [9] it was 67.4% (active); in [10], 85.2% (active).
`CC(C)c1ccc(/C=C(\c2nc3ccccc3[nH]2)S(=O)(=O)c2ccccc2)cc1`: the inhibition in [1] was 54.2% (active); in assay [2], 39.6% (active); in [3], -0.35%; in assay [4], 24.9%; in assay [5], 33.9% (active); in [6], 54.6% (active). Also, the inhibition was 54.7% (active) in [7], 46.6% (active) in [8], 36.6% (active) in [9] and 49.3% (active) in assay [10].
Regarding `Cc1cc(C(=O)COC(=O)c2ccccc2O)c(C)n1CC1CCCO1` (stereo not given), the inhibition in [1] was 88.8% (active); in [2], 85.1% (active); in assay [3], 81.2% (active); in assay [4] it was 76.8% (active); in assay [5] it was 73.5% (active); in assay [6] it was 64.9% (active). Further, the inhibition in [7] is 76.7% (active); in [8] it was 75.2% (active); in [9], 86.7% (active); in assay [10] it was 96.3% (active).
On to `CN=c1scc(-c2cccs2)n1/N=C/c1ccccc1O`, for which the inhibition in assay [1] was 91.6% (active); in assay [2] it was 89.5% (active); in assay [3], 80% (active); in assay [4], 81.4% (active); in assay [5] it was 90.6% (active); in assay [6], 90.4% (active). Moreover, the inhibition in assay [7] was 91.2% (active); in assay [8], 89.6% (active); in assay [9] it was 96.8% (active); in [10], 97.8% (active).
On to `O=C(N/N=C/c1ccc(O)cc1O)c1ccc(CN2C(=O)c3cccc4cccc2c34)cc1`, for which the inhibition in assay [1] is 67.2% (active); in [2], 77.8% (active); in assay [3] it was 78.5% (active); in assay [4], 76.2% (active); in [5], 84.8% (active); in assay [6], 101% (active). For the same molecule, the inhibition was 89.2% (active) in [7], 82.6% (active) in assay [8], -14.6% in assay [9] and 18.8% in [10].
Consider `O=C(CCCN1C(=O)S/C(=C\c2ccccc2)C1=O)NNC(=O)c1ccccc1O`, for which the inhibition in assay [1] is 66% (active); in [2], 58.7% (active); in assay [3], 54.6% (active); in [4], 53.3% (active); in [5] it was 54.9% (active); in assay [6] it was 64% (active). In addition, the inhibition in [7] is 53.8% (active); in assay [8], 63.8% (active); in [9], 89.2% (active); in assay [10] it was 92.8% (active).
Consider `CCOc1c(Br)cc(CNc2ccc3c(c2)OCCO3)cc1OC`, for which the inhibition is 14.5% in [1]; 8.55% in assay [2]; -25.8% in assay [3]; 9.33% in assay [4]; 3.55% in [5]; 3.36% in assay [6]. The inhibition is 19.9% in assay [7], 26.2% in [8], -28.8% in assay [9] and 21.9% in assay [10].
